# Screens as filed in PubChem.
# Sampled rows, rich in hits. Any-hit rate of the full collection: about 3.1%.
# Env fusion inh = inhibitors of HIV Env-mediated cell fusion. HeLa-JRFL Env/CEM21 cell fusion, luciferase. inhibition, % at 12.3 µM. hit rate 1.1% among 360,000. AID 651610;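 active means mean replicate inhibition score of at least 50 and every replicate individually at or above 50; inconclusive means only one of the two criteria met; inactive means mean below 50 and not all replicates reaching 50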
# INS-1E GSIS act = GLuc luminescence reporter in INS-1E cells, primary screen for activators of glucose-dependent secretion of insulin | activation, % at 16.6 µM | hit rate 0.61% among 370,000 | INS-1E GLuc reporter insulin secretion, 2-3 h | AID 743287;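 active means lowest replicate activation of at least 40%, so every replicate reaches that level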
# miR-122 sensor = miR-122 inhibition in Huh7 cells; Huh7 miR-122 Renilla luciferase sensor, 48 h; neutral wells = 0, positive control = 100; activation (reporter increase), % at 12.5 µM; AID 602342; hit rate 0.3% among 340,000;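 active means mean replicate activation score at least 90 and every replicate individually at or above 90; inconclusive means only one of the two criteria met; inactive means neither criterion met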;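 further: higher luciferase means less miR-122 activity so hits act as miR-122 inhibitors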
# C2C12 statin = suppression of simvastatin myotoxicity. C2C12 myotubes + simvastatin, ATP luminescence, 48 h; scaled: DMSO 0, geranylgeraniol control 100. rescue of ATP level, % at 7.49 µM. hit rate 0.78% among 330,000;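 active means mean ATP rescue above about 67%, or every replicate alone reaching that limit, limit read from the data, passing the limit was not always enough; inconclusive means no clear call, values can overlap the other calls; inactive means mean under the limit and some replicate under it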;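 further: myotubes were challenged with 10 µM simvastatin during compound exposure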
# EWS-Fli block = inhibitors of EWS/Fli oncoprotein transcriptional activity | A673 NR0B1-luciferase reporter, viability-normalised | inhibition, % at 12.6 µM | hit rate 0.67% among 350,000 | AID 651661;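 active means mean inhibition of at least 50% after viability correction, with every replicate also passing that limit; inconclusive means mean reaches 50% but only one of two replicates passes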;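 further: firefly luciferase signal divided by Alamar Blue viability fluorescence both relative to DMSO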
# PAX8 reporter = PAX8 transcriptional activity inhibition; RMG-I TPO-luciferase reporter, SteadyGlo, 24 h; inhibition, % at 12.6 µM; hit rate 1.2% among 360,000; AID 652154;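 active means mean replicate inhibition at least 60% with every replicate also reaching 60%; inconclusive means only one of the two criteria is met; inactive means mean below 60% and not all replicates reaching 60%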;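 further: luciferase light reporting Pax8 driven TPO promoter activity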
# Hits are given with their value; 0 = inactive; ? = inconclusive; - = no result given.
SMILES,Env fusion inh,INS-1E GSIS act,miR-122 sensor,C2C12 statin,EWS-Fli block,PAX8 reporter
N#CC1c2ccccc2-n2nncc2CN1Cc1cc(Cl)cc(Cl)c1 (stereo unspecified),0,0,0,0,62,106
COC(=O)[C@@H]1[C@@H](CO)[C@@H]2Cn3c(ccc(-c4ccccc4)c3=O)[C@H]1N2C(=O)c1ccccc1F,-,0,0,0,0,-
O=C(Cc1ccccn1)N1CCCCN2[C@@H](CO)[C@@H](c3ccc(-c4ccccc4F)cc3)[C@@H]2C1,-,0,0,0,0,99
CCCCCN1C(=O)c2cc(OC)ccc2[C@@]2(C(=O)OCC)Cc3cc(Cl)ccc3[C@@H]12,0,0,-,-,57,0
CS(=O)(=O)N1C[C@@H]2C(c3ccccc3)[C@H](C1)N2CC1CC1 (stereo partly specified),-,0,-,-,-,-
O=C(Cc1cccnc1)N1CCCCN2[C@H](CO)[C@H](c3ccc(/C=C/c4ccccc4)cc3)[C@@H]2C1,-,0,0,-,0,0
CCc1ccc(CNCCc2c[nH]c3ccccc23)cc1,78,0,0,0,0,0
CC(=O)O[C@@]12CO[C@@H]1C[C@@H](O)[C@@]1(C)C(=O)[C@H](O)C3=C(C)[C@@H](OC(=O)[C@H](O)[C@@H](NC(=O)c4ccccc4)c4ccccc4)C[C@@](O)([C@@H](OC(=O)c4ccccc4)C12)C3(C)C (stereo partly specified),-,-,0,0,55,-
CC(=O)OC12COC1CC(O)C1(C)C(=O)C(O)C3=C(C)C(O)CC(O)(C(OC(=O)c4ccccc4)C21)C3(C)C (stereo unspecified),0,-,0,-,73,-
N#Cc1cccc(-c2ccc([C@@H]3[C@H](CO)N4CCCCN(C(=O)Cc5ccccc5)C[C@@H]34)cc2)c1,-,0,0,-,0,0
O=C(Cc1ccccn1)N1CCCCN2[C@H](CO)[C@H](c3ccc(-c4ccccc4F)cc3)[C@H]2C1,-,0,0,0,0,0
COc1cc(CNCCc2c[nH]c3ccccc23)cc(OC)c1OC,0,0,0,0,0,0
COC(=O)[C@@H]1[C@@H](CO)[C@@H]2Cn3c(ccc(-c4ccccc4F)c3=O)[C@H]1N2Cc1cccnc1,-,0,0,0,0,0
Cc1cccc(S(=O)(=O)N2[C@@H]3c4ccc(-c5cccc(F)c5)c(=O)n4C[C@H]2[C@H](CO)[C@H]3C(=O)O)c1,-,0,0,0,0,0
CCOC(=O)[C@]12Cc3cc(Cl)ccc3[C@H]1N(C(C)C)C(=O)c1ccccc12,0,0,-,-,0,86
N#Cc1cccc(-c2ccc([C@H]3[C@@H](CO)N4CCCCN(C(=O)Cc5ccncc5)C[C@@H]34)cc2)c1,-,0,0,-,-,0
COC(=O)[C@@H]1[C@@H](CO)[C@@H]2Cn3c(ccc(C4=CCCCC4)c3=O)[C@H]1N2Cc1cccnc1,-,0,0,0,0,0
C/C=C/c1ccc(C2[C@@H]3CN(Cc4cocn4)C[C@H]2N3)cc1 (stereo partly specified),-,0,-,-,0,0
CCOC(=O)[C@]12Cc3c(cc(OC)c(OC)c3OC)[C@H]1N(Cc1ccccc1)C(=O)c1ccccc12,64,0,0,0,0,0
CCOC(=O)[C@]12Cc3cc(OC)ccc3[C@H]1N(C)C(=O)c1ccccc12,0,0,-,-,0,0
COC(=O)[C@@H]1[C@@H](CO)[C@@H]2Cn3c(ccc(C4=CCCC4)c3=O)[C@H]1N2CC1CCCC1,-,0,-,-,0,-
c1ccc(CNCCc2c[nH]c3ccccc23)cc1,0,0,0,0,0,0
O=C(Cc1ccccn1)N1CCCCN2[C@@H](CO)[C@H](c3ccc(-c4ccccc4F)cc3)[C@@H]2C1,-,0,0,0,0,67
CCOC(=O)[C@]12Cc3cc(OC)c(OC)cc3[C@H]1N(Cc1ccccc1)C(=O)c1ccccc12,0,0,0,0,0,0
COc1cc2c(c(OC)c1OC)-c1ccc(O)cc1[C@@H](NC(C)=O)CC2,0,0,-,0,51,90
SMILES,Env fusion inh,INS-1E GSIS act,miR-122 sensor,C2C12 statin,EWS-Fli block,PAX8 reporter
COc1cc(CNCCc2c[nH]c3ccccc23)cc(OC)c1,61,0,0,0,0,0
CC(=O)O[C@@]12CO[C@@H]1C[C@H](OC1OCC(O)C(O)C1O)[C@@]1(C)C(=O)[C@H](O)C3=C(C)[C@@H](OC(=O)[C@H](O)[C@@H](NC(=O)c4ccccc4)c4ccccc4)C[C@@](O)([C@@H](OC(=O)c4ccccc4)C12)C3(C)C (stereo partly specified),-,0,0,0,55,-
COC(=O)[C@H]1[C@H](CO)[C@H]2Cn3c(ccc(-c4ccccc4OC)c3=O)[C@@H]1N2Cc1ccccc1,0,0,-,0,0,-
O=[N+]([O-])c1ccc(C[n+]2c(-c3ccccc3)cc(-c3ccccc3)cc2-c2ccccc2)cc1,0,0,-,0,0,79
O=C(Cc1ccccn1)N1CCCCN2[C@H](CO)[C@@H](c3ccc(-c4ccccc4F)cc3)[C@H]2C1,-,0,0,0,0,0
COc1ccc(CN2Cc3cnnn3-c3ccccc3C2C#N)cc1 (stereo unspecified),0,0,0,0,?,62
COc1ccc(CN2Cc3cnnn3-c3ccccc3C2c2ccccc2)cc1 (stereo unspecified),0,0,0,0,0,0
CN1Cc2cnnn2-c2ccccc2C1C#N (stereo unspecified),0,0,0,0,0,0
COc1ccc(C2=NCc3nnc(C)n3-c3ccc(Cl)cc32)cc1Cl,0,-,0,98,-,0
CCOC(=O)[C@]12Cc3cc(Cl)ccc3[C@H]1N(Cc1ccccc1)C(=O)c1cc(OC)ccc12,0,0,-,-,0,0
O=C(O)[C@@H]1[C@@H](CO)[C@@H]2Cn3c(ccc(-c4cccnc4)c3=O)[C@H]1N2C(=O)Nc1cc(F)ccc1F,0,0,-,0,0,-
COC(=O)[C@@H]1[C@@H](CO)[C@@H]2Cn3c(ccc(-c4ccccc4)c3=O)[C@H]1N2CCc1ccccc1,-,0,0,0,0,-
O=C(Cc1cccnc1)N1CCCCN2[C@H](C1)[C@H](c1ccc(/C=C/c3ccccc3)cc1)[C@@H]2CO,-,0,0,-,0,81
CN1[C@@H]2CN(CC(F)(F)F)C[C@H]1C2c1ccc(Br)cc1 (stereo partly specified),-,0,-,-,-,-
COc1cc2c(c(OC)c1OC)-c1ccc(O)cc1C(NC(C)=O)CC2 (stereo unspecified),0,0,0,0,0,80
CCOC(=O)[C@]12Cc3cc(OC)ccc3[C@H]1N(C1CCCCC1)C(=O)c1ccccc12,0,0,-,-,57,76
C=CCN1[C@@H]2CN(CC(F)(F)F)C[C@H]1C2c1ccc(Br)cc1 (stereo partly specified),-,0,-,-,-,-
CCCNC(=O)N1[C@@H]2Cn3c(ccc(-c4cccc(C(=O)N(C)C)c4)c3=O)[C@H]1[C@@H](C(=O)O)[C@@H]2CO,-,0,-,-,0,0
